# Source: PubChem (National Center for Advancing Translational Sciences (NCATS))
# Lassa entry inh = Lassa virus entry inhibition; Lassa virus pseudotype entry inhibition, cell reporter; Potency, µM (doses to about 37.9 µM), inactives show top-dose activity change, negative = inhibition, usual class: inhibitors; actives 1.2% (n = 300,000); calls by dose curve; tested in HEK293 cells; note: nearly all actives have a fitted effect of over 50% in size
# VACV mCherry inh = inhibitors of vaccinia virus infection (mCherry reporter signal). Vaccinia virus mCherry reporter infection, fluorescence. Potency, µM (highest dose often 36.5 µM), for inactives: at the top dose activity change, negative = inhibition, usual class: inhibitors. actives 0.63% (n = 310,000). AID 720579; calls by dose curve; tested in A549 cells; note: nearly all actives have a fitted effect of over 35% in size
# Marburg entry inh = inhibitors of Marburg virus binding or cell entry. Potency, µM (series often up to 37.8 µM), inactives show at the highest dose activity change, negative = inhibition, most hits filed as inhibitors. AID 540276. actives 1.8% (n = 300,000). Marburg virus pseudotyped entry inhibition, cell reporter; calls by dose curve; tested in HEK293 cells
# Vaccinia Venus = vaccinia inhibition (Venus reporter) | Potency, µM (top dose mostly 36.5 µM), for inactives: at the highest dose activity change, negative = inhibition, hits mostly inhibitors | actives 0.46% (n = 330,000) | Vaccinia virus Venus reporter expression, fluorescence; calls by dose curve; tested in A549 cells; note: nearly all actives have a fitted effect of over 30% in size
# Active calls of the source: *; i = inactive; ? = inconclusive; / = no result shown; ! = not confirmed by another sample; [ ] = another dose, or the depositor's remark. An excerpt weighted towards active compounds, which were near 2.5% of everything screened. % is set by controls: 0 for no effect and ±100 for the full control effect; potency is the fitted concentration of half-maximal effect.
SMILES,Lassa entry inh,VACV mCherry inh,Marburg entry inh,Vaccinia Venus
CCN1CCCC1CNC(=O)c1cnn(-c2nccc(-c3cccs3)n2)c1C1CC1 (stereo not drawn),/,-9%,/,-6%
CCOC(=O)[C@]12C[C@@H]3OCCN(C(=O)N[C@@H]1c1ccccc1)[C@@H]32,/,/,2%[14.2 µM],/
CN=C(c1ccc(C)cc1)n1c(=S)nc(-c2ccc(C)cc2)n(C)c1=S,17%,0%,-14%[46.1 µM],1%
CS(=O)(=O)N(CC(O)CON=C1c2ccccc2-c2ccccc21)c1ccc(F)cc1 (stereo not drawn),4%,-16%,?,-27%
CCOC(=O)N1CCN(Cc2ccc3c(c2)CN(C(=O)c2sc(C)nc2C)CCO3)CC1,/,-7%,/,-4%
Cc1cc(Cl)ccc1OCC(=O)O[C@@H](C)C(=O)N(C)C,/,/,4%,/
O=C(Nc1nccs1)[C@@H]1CC=C[C@@H]2CCN(Cc3ccc(Cl)c(Cl)c3)C(=O)[C@@H]21,/,-21%,/,-18%
O=C(COC(=O)CNC(=O)C1CCCCC1)NC1CC1,/,25%,/,8%
COCCCn1c(-c2cccc(Cl)c2)nc2c1c(=O)[nH]c(=O)n2Cc1ccccc1,?,6%,-1%[46.1 µM],-5%
Cc1ccc(Nc2sc(C(=O)c3ccc(F)cc3)c(N)c2S(=O)(=O)c2ccc(C)cc2)cc1,1.1µM*,-23%,/,-19%
O=C(CSc1nnc(-c2ccco2)c(-c2ccco2)n1)Nc1ccccc1,-11%,/,-3%,-10%
N#C/C(=C/c1ccc(N2CCCCCC2)o1)c1ccc(F)cc1,?,-7%,10µM*,8%
O=C(CN1C(=O)c2ccccc2S1(=O)=O)c1ccc(OC(F)F)cc1,0.89µM*,-9%,1.3µM*,2%
CSc1c(SCc2ccccc2)cnn(-c2ccccc2)c1=O,5.2µM*,i,28%,-28%
O=C(CNC(=O)c1ccccc1)N/N=C/c1ccc([N+](=O)[O-])o1,-24%,/,-38%,/
O=S(=O)(c1ccc2ncccc2c1)N1CCN(c2nc(-c3cccs3)nc3ccccc23)CC1,/,-1%,/,-18%
O=c1c(Cl)c(Cl)cnn1Cc1ccc(F)cc1,21µM*,/,?,/
CCCCNC(=O)c1cc(-c2ccc(OC)cc2)on1,-9%,/,?,/
Cc1cc(N/N=C/c2ccc(O)cc2O)nc(-n2nc(C)cc2C)n1,7.3µM*,?,3.7µM*,?
CC(=O)Nc1ccc(NC(=O)c2nc(S(=O)(=O)Cc3cccc(C)c3)ncc2Cl)cc1,?,i,-13%[46.1 µM],-8%
CCN(CC)CCN1C(=O)C(=O)/C(=C(\O)c2ccc(F)cc2)[C@@H]1c1ccncc1,/,/,-20%,/
CCCCCCC[n+]1ccc(-c2cc[n+](CCCCCCC)cc2)cc1,-27%,?,?,?
COc1ccc(CCN2C(=O)c3[nH]nc(-c4ccccc4O)c3C2c2ccccc2)cc1OC (stereo not drawn),18µM*,-20%,?,?
C(=C\c1ccc2ccccc2n1)/c1cccnc1,/,?,/,-28%
CC1CCCC(NC(=S)Nc2ccc(SC(F)F)cc2)C1C (stereo not drawn),?,?,?,11µM*
SMILES,Lassa entry inh,VACV mCherry inh,Marburg entry inh,Vaccinia Venus
COC(=O)C1=C(C)N(Cc2ccccc2)C(=O)NC1c1ccccc1 (stereo not drawn),-20%[14.3 µM],/,?,/
CCOC(=O)c1ccccc1OCc1cc(/C=N/n2cnnc2)ccc1OC,-20%,/,0.1µM*,/
CC(C)N(C(=O)[C@H]1C[C@H](CC(=O)NCCCN(C)C)C(=O)N2CCc3c([nH]c4cc(-c5ccco5)ccc34)[C@]12C)C(C)C,/,10µM*,/,?
CCn1c(COc2ccc(OC)cc2)nc2ccccc21,2%,/,-6%,/
c1ccc(Nc2ccccc2Nc2ccccn2)nc1,29%,/,?,/
COc1ccc(S(=O)(=O)Nc2ccc(F)cc2)cc1N(C)S(=O)(=O)c1ccc(Cl)cc1,?,?,21µM*,?
C[N+](C)(C)CC/C=C1/c2ccccc2CSc2ccccc21,23%,3%,3%,1%
C=CCN1CC[C@]23CCCCC2[C@H]1Cc1ccc(O)cc13 (stereo partly drawn),-8%,/,7.9µM*!,/
COc1ccc(C(=O)NCc2nnc(SC)n2-c2ccccc2C)c(OC)c1OC,/,-9%,/,10%
COc1ccccc1C(=O)N[C@@H]1c2ccccc2C2(CCN(Cc3cccnc3)CC2)[C@H]1O,/,-16%,/,-8%
O=C(CCCN1C(=O)c2cccc3cccc(c23)C1=O)N1CCN(c2ccccc2)CC1,-10%,?,8%,-24%
CC1CCN(CC(=O)N2CCCc3c2c(=O)oc2ccc(OCc4ccccc4)cc32)CC1,0.63µM*!,-13%,7.1µM*,-23%
O=C(/C=C/c1ccccc1)/C=C/c1ccccc1,?,?,9.2µM*,10µM*
COC(=O)C1C(c2ccccc2)C(C(=O)OCc2ccco2)C1c1ccccc1 (stereo not drawn),?,/,21µM*,/
Cn1ncc(SCc2ccccc2)c(Cl)c1=O,?,-10%,?,-19%
CCc1ccccc1N(C)C(=O)c1cc2c(=O)oc3ccccc3c2s1,?,-9%,8%[46.1 µM],2.5µM*
CN1/C(=C/c2cc[n+](C)c3ccccc23)C=Cc2ccccc21,?,?,4µM*,?
COc1ccc(Cl)cc1NC(=O)c1cnc2n(c1=O)CCS2,/,2.2µM*,/,?
c1ccc(-c2sc3ccccc3c2-c2ccc(OCCN3CCCC3)cc2)cc1,/,?,/,14µM*
CCN1CCN(Cc2ccc(NC(=O)c3ccc(C)c(NC(=O)c4cncc(-c5cccs5)c4)c3)cc2C(F)(F)F)CC1,/,?,/,16µM*
Oc1ccc(C=NNc2nc3ccccc3s2)c(O)c1,?,5µM*,?,?
Cc1ccc(CNC(=O)CCCc2c[nH]c3ccccc23)cc1,-25%[46.1 µM],?,11%[46.1 µM],-11%
